Measurements as given in PubChem BioAssay (NCI).
The panel holds about 83,000 compounds, 20% with a hit somewhere; the sample as a whole holds those more often.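 Plates (96-well) were seeded with cells, treated with compound at one concentration, and incubated for 48 hours before percent growth was determined.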 Active and inactive are the calls of the source. How the source made its calls: active means growth percent below 10; inactive means the rest.

Key:
Assay in all cases: NCI-60 one-dose screen, 48 h (100 = growth as untreated, 0 = no growth, -100 = all killed)
Settings in all cases: 10 µM unless noted
[1] = system: NCI-H23 lung
[2] = system: NCI-H226 lung
[3] = system: NCI-H322M lung
[4] = system: HOP-62 NSCLC
[5] = system: NCI-H460 lung
[6] = system: NCI-H522 lung
[7] = system: A549/ATCC NSCLC
[8] = system: 786-0 renal
[9] = system: COLO 205 colon
[10] = system: DU-145 prostate
[11] = system: K-562 leukemia
[12] = system: MALME-3M melanoma
[13] = system: MDA-MB-231 breast
[14] = system: RXF 393 renal
[15] = system: SF-268 CNS
[16] = system: SF-295 CNS
[17] = system: SF-539 CNS
[18] = system: UACC-257 melanoma
[19] = system: M14 melanoma

Measured: growth

O=C(NNc1nc2cc(F)ccc2n2cccc12)c1ccncn1
inactive: [1] 30% | [2] 13.2% | [3] 31.7% | [4] 20.5% | [7] 14.7% | [8] 11% | [9] 10.3% | [10] 18.6% | [11] 14.6% | [12] 27.6% | [13] 41.1% | [14] 30.3% | [15] 19.6% | [16] 12.1%
active: [5] 9.08% | [6] -6.6% | [17] 4.41% | [18] 5.01% | [19] 1.55%

CC(C)(C)c1ccc(-c2nnc(-c3nc4ccccc4nc3Cl)o2)cc1
inactive: [1] 90.9% | [2] 86.5% | [3] 92.9% | [4] 11.1% | [5] 88.1% | [6] 99.1% | [7] 102% | [8] 105% | [9] 104% | [10] 86.2% | [11] 65.9% | [12] 101% | [13] 90.5% | [14] 88.4% | [15] 42% | [16] 103% | [17] 93.8% | [18] 61.9% | [19] 93.1%

C[C@@H]1C[C@H]2C(=O)O[C@@H](C)C(NC(=O)[C@H](Cc3cc(F)cc(F)c3)NC(=O)Nc3ccc(Cl)cc3F)C(=O)N3CCC[C@H]3C(=O)N3CCCC[C@H]3C(=O)N[C@@H](CO)C(=O)N2C1 (some centres undefined)
active: [2] -4.63% | [9] -23% | [14] -10.3%
inactive: [1] 37.9% | [3] 48.6% | [4] 33.4% | [5] 14.5% | [6] 19.4% | [7] 26.2% | [8] 42.2% | [10] 26.2% | [11] 23.6% | [12] 46.3% | [13] 35.2% | [15] 31.7% | [16] 20% | [17] 36.2% | [18] 15.8% | [19] 20.7%

CCNC(=O)N1CCc2cc(OC)c(OCCc3ccc(OC)cc3)cc2C1c1ccc(Cl)cc1C (centres undefined)
active: [5] 1.35% | [6] -16.2% | [7] 9.93% | [8] 9.78% | [14] -4.98% | [17] 5.79%
inactive: [1] 25.1% | [2] 32.4% | [3] 46.6% | [4] 27.7% | [9] 13.9% | [10] 16.2% | [11] 12.3% | [12] 60.4% | [13] 12.4% | [15] 27.1% | [16] 13.3% | [18] 44.7% | [19] 17.5%

COc1ccc(CCOc2cc3c(cc2OC)CCN(C(=O)NCc2cocn2)C3c2ccc(C)cc2C)cc1 (centres undefined)
inactive: [1] 11.4% | [2] 34.3% | [3] 46% | [10] 14.1% | [11] 10% | [12] 52.2% | [13] 20.5% | [15] 21.2% | [16] 12.8% | [18] 38% | [19] 11.7%
active: [4] 8.99% | [5] 3.64% | [6] -41.2% | [7] 7.81% | [8] 5.15% | [9] -62% | [14] 1.12% | [17] 1.43%

CCCn1cnc2c(c1=N)C(c1ccc(OC)cc1)c1sc3c(CC)cccc3c1O2 (centres undefined)
inactive: [1] 18.9% | [2] 57% | [3] 37.6% | [4] 38.8% | [5] 10.1% | [7] 40.6% | [8] 32.3% | [9] 13.9% | [10] 16.7% | [11] 13.1% | [12] 53.5% | [13] 29.1% | [15] 45.1% | [18] 81.9%
active: [6] -14.3% | [14] -13.3% | [16] -18.1% | [17] -22% | [19] 2.9%

CC(=O)c1cc(C(=O)N2c3ccccc3Sc3ccccc32)n2ccc3ccccc3c12
inactive: [1] 62.8% | [2] 45.4% | [3] 61.8% | [4] 42.4% | [5] 30% | [7] 50.3% | [8] 38.4% | [9] 36.3% | [10] 53% | [11] 20.1% | [12] 49.6% | [13] 76.7% | [14] 31.7% | [15] 54.1% | [16] 18.8% | [17] 29.5% | [18] 57.4% | [19] 33.1%
active: [6] -38%

Cc1cc(-c2ccc(Cl)cc2)n(Cc2nnc(SCC(=O)Nc3ccc(S(N)(=O)=O)cc3)n2C2CCCCC2)n1
inactive: [1] 99.4% | [2] 93.5% | [3] 97.2% | [4] 114% | [5] 105% | [6] 99.8% | [7] 98.4% | [8] 108% | [9] 116% | [10] 117% | [11] 104% | [12] 87% | [13] 106% | [14] 110% | [15] 113% | [16] 98% | [17] 103% | [18] 101% | [19] 99.8%

Nc1nc(-c2cccc([N+](=O)[O-])c2)c(N=Nc2ccc([N+](=O)[O-])cc2Cl)s1
active: [1] 0.802% | [2] -2.56% | [5] 1.77% | [6] -3.73% | [8] 3.66% | [9] -61.6% | [12] -3.18% | [14] -31.1% | [16] -18.4% | [18] -8.89% | [19] 4.9%
inactive: [3] 13.8% | [4] 21.9% | [7] 15.2% | [10] 19.6% | [11] 10.7% | [13] 12.2% | [15] 20.5% | [17] 16.9%

COC(=O)c1[nH]nc2c1C1(C(=O)N(C)c3ccccc31)C(C#N)=C(N)O2 (centres undefined)
inactive: [1] 93.4% | [2] 99.2% | [3] 94.1% | [4] 118% | [5] 106% | [6] 99.5% | [7] 101% | [8] 102% | [9] 110% | [10] 102% | [11] 113% | [12] 103% | [13] 107% | [14] 114% | [15] 97.3% | [16] 118% | [17] 96.5% | [18] 103% | [19] 104%

Cn1cc(-c2nnc(N)nc2-c2c[nH]c3ccc(F)cc23)c2cc(F)ccc21
inactive: [1] 83% | [2] 91.6% | [3] 74% | [4] 58.7% | [5] 30.9% | [6] 57.5% | [7] 82.2% | [8] 90% | [9] 84.2% | [10] 88.2% | [11] 48.6% | [12] 77.7% | [13] 78.3% | [14] 98.7% | [15] 74.4% | [16] 59.4% | [17] 95.4% | [18] 121% | [19] 73.3%

Cc1ccc(N2C(=O)/C(=C/C=C/c3ccco3)SC2=S)cc1
inactive: [1] 98.9% | [2] 102% | [3] 96.4% | [4] 95.9% | [5] 88.9% | [6] 81.8% | [7] 86.3% | [8] 104% | [9] 94.3% | [10] 100% | [11] 61.2% | [12] 91.4% | [13] 94.9% | [14] 74.6% | [15] 105% | [16] 99.1% | [17] 101% | [18] 88.3% | [19] 103%

CCCn1cnc2c(c1=N)C(c1ccc(Cl)cc1)c1sc3c(C)cccc3c1O2 (centres undefined)
active: [5] 9.41% | [6] -5.59% | [9] 1.53% | [11] 7.73% | [14] -4.19% | [16] -6.66% | [17] -21.1% | [19] 8.06%
inactive: [1] 20.5% | [2] 62% | [3] 43.8% | [4] 44.2% | [7] 29.1% | [8] 33.8% | [10] 19.7% | [12] 59.5% | [13] 28.6% | [15] 41.1% | [18] 86.5%

N/C(=N\C(N)=N\c1nc2ccccc2s1)c1cccc(F)c1
inactive: [1] 76.5% [5 µM] | [2] 90.8% [5 µM] | [3] 92.6% [5 µM] | [4] 81.1% [5 µM] | [5] 88.7% [5 µM] | [6] 94.5% [5 µM] | [7] 75.9% [5 µM] | [8] 107% [5 µM] | [9] 106% [5 µM] | [10] 104% [5 µM] | [11] 89.2% [5 µM] | [12] 91.5% [5 µM] | [13] 78.7% [5 µM] | [14] 122% [5 µM] | [15] 99.1% [5 µM] | [16] 87.8% [5 µM] | [17] 100% [5 µM] | [18] 104% [5 µM] | [19] 98.4% [5 µM]

COc1ccc(NCc2cn(-c3ccc(C(=O)O)cc3)nc2-c2cc(C(F)(F)F)cc(C(F)(F)F)c2)cc1
inactive: [1] 104% | [2] 107% | [3] 94% | [4] 104% | [5] 93.6% | [6] 94.4% | [7] 87.7% | [8] 102% | [9] 110% | [10] 103% | [11] 90.5% | [12] 86.8% | [13] 101% | [14] 111% | [15] 99.2% | [16] 102% | [17] 86.5% | [18] 105% | [19] 96.4%

COc1cc(-c2nc(SC(C)C)n(C(C)C)c(=O)c2C#N)ccc1OCc1ccccc1
inactive: [1] 85% | [2] 87.4% | [3] 64.9% | [4] 79% | [5] 21% | [6] 84% | [7] 36.7% | [8] 34.4% | [9] 34.5% | [10] 99.1% | [11] 38.8% | [12] 82.4% | [13] 75.7% | [14] 91.1% | [15] 85.6% | [16] 80.3% | [17] 64.6% | [18] 101% | [19] 105%
